Laboratory results: PubChem BioAssay AID1566 (Sanford-Burnham Center for Chemical Genomics, 2009)
Screen size: about 290,000 compounds; about 1,800 (0.62%) were called active. Rule as the data show it: active = inhibition above about 50%; inactive = the rest. For the sample, actives were picked, then their nearest neighbours and some compounds at random.

Assay: NOD2 signaling inhibitors, cell-based, luminescence, uHTS, HEK293 (AID 1566)
Conditions: HEK293 NOD2/NF-kB luciferase reporter, at 4 µM, stronger effect = higher value
With O=C(COc1ccccc1)NN1C(=O)CSC1=S the inhibition was 3.5% (inactive). In the case of C=CCN=C1NN=C(c2cc(C)n(CC=C)c2C)CS1, the inhibition is reported as 73.6% (active). For NS(=O)(=O)c1ccc(CCNc2ncnc3sccc23)cc1, the inhibition was 34.1% (inactive). In the case of C=CCc1cccc(/C=N/NC(=O)C[n+]2ccccc2)c1O, the inhibition is reported as 53.2% (active). In the case of Cc1cccc(C2(c3cccc(C)c3)CC2C(=O)Nc2ccc([N+](=O)[O-])cc2O)c1 (stereo not given), the inhibition is reported as 48.8% (inactive). In the case of COc1cc(/C=C2/CC/C(=C/c3ccc(O)c(OC)c3)C2=O)ccc1O, the inhibition is reported as -69.1% (inactive). For CCN1C(=C2C(=O)c3ccccc3C2=O)C=Cc2ccccc21, the inhibition was 2.2% (inactive). With Cc1ccc(CN2CCCN(C)CC2)c(C)c1 the inhibition was -3.4% (inactive). For CCc1ccc(N2CN(Cc3ccco3)CNC2=S)cc1, the inhibition was 4.9% (inactive). For CCn1c(C)c2c(C)nnc(C)c2c1C, the inhibition was 8.3% (inactive). In the case of Cc1ccc2nc(-c3ccccc3)cn2c1, the inhibition is reported as 26.7% (inactive). For COc1ccc(-c2noc(-c3ccoc3C)n2)cc1, the inhibition was -47.8% (inactive). With CC(=O)NS(=O)(=O)c1ccc(NS(=O)(=O)c2ccc3ccccc3c2)cc1 the inhibition was 0.7% (inactive). With Cc1cc(-c2ccc([N+](=O)[O-])cc2)nc2ccccc12 the inhibition was -13.5% (inactive). With CN1C(=O)/C(=C/c2ccccc2F)Sc2ccc(C(=O)NCC3CCCO3)cc21 (stereo not given) the inhibition was 17% (inactive). With CC(=O)CSc1ncnc2sc3c(c12)CCC3 the inhibition was 12.6% (inactive). For COc1ccc(Oc2nc3c(c(=O)n(C)c(=O)n3C)n2C)cc1, the inhibition was 26.2% (inactive). In the case of O=C(Nc1cccc2ccccc12)c1ccccc1Cl, the inhibition is reported as -7.8% (inactive). With CCCn1c(=O)c(C(=O)Nc2c(C)n(C)n(-c3ccccc3)c2=O)c(O)c2ccccc21 the inhibition was 0.6% (inactive). In the case of Cc1[nH]n(-c2ccccc2)c(=O)c1-c1ccc(Cl)cc1, the inhibition is reported as -50.4% (inactive). For Cc1ccccc1C(=O)N1CCN(C(c2ccccc2)c2ccccc2)CC1, the inhibition was 46.9% (inactive). With N#Cc1c2n(c3c(=O)n(Cc4ccccc4Cl)cnc13)CCCCC2 the inhibition was 16.9% (inactive). With CC(C)CC(N)c1cn([C@@H](CCC(=O)O)C(=O)N2CCNCC2)nn1 (stereo not given in full) the inhibition was -7.7% (inactive). In the case of Cc1ccc(C(=O)OCC(=O)c2cc(C)n(CC3CCCO3)c2C)cc1 (stereo not given), the inhibition is reported as 18.2% (inactive). In the case of O=C(C1=C(O)C(=O)N(c2nccs2)C1c1ccccc1)c1cc2ccccc2o1 (stereo not given), the inhibition is reported as -20.5% (inactive). For COc1ccc(-n2c(-c3ccc(Br)cc3)c[n+]3c2CCc2ccccc2-3)cc1, the inhibition was 31.4% (inactive). In the case of CN(Cc1cn[nH]c1-c1ccc2c(c1)OCO2)C1CCOCC1, the inhibition is reported as 10.5% (inactive). With CCN(CC)C(=O)CNc1ccc(C(F)(F)F)cc1[N+](=O)[O-] the inhibition was 4.7% (inactive). In the case of O=c1c2ccccc2cnn1CCOc1ccccc1, the inhibition is reported as 60.4% (active). For CC(C)(C)c1cc(-c2n[nH]c(=S)n2-c2ccc(Cl)cc2)n[nH]1, the inhibition was 6.2% (inactive). For Clc1ccc2c(NCc3ccco3)ncnc2c1, the inhibition was 18.8% (inactive). With CCn1c(=O)cc(OCC(=O)N2CCc3ccccc32)c2ccccc21 the inhibition was 17.9% (inactive). In the case of Oc1ccc(N=Nc2ccc3c(c2)OCO3)c2ccccc12, the inhibition is reported as 81.2% (active). With CC1CCc2c(sc(NC(=O)c3ccco3)c2C(=O)O)C1 (stereo not given) the inhibition was 36.1% (inactive). For Cc1oc(-c2ccc3c(c2)OCCO3)cc1C(=O)NCC(=O)O, the inhibition was 18% (inactive). In the case of COCCn1c(C)cc(C2=NNC(=Nc3ccccc3F)SC2)c1C, the inhibition is reported as 61.6% (active). With CCCc1sc(N/N=C/c2ccccn2)nc1-c1ccc(Br)cc1 the inhibition was -44.6% (inactive). For Cc1nn(-c2ccccc2)c2nc(C(F)(F)F)[nH]c(=O)c12, the inhibition was 30.5% (inactive). With Cc1oc2ccc(OCc3cccc(Cl)c3)cc2c1C(=O)O the inhibition was 9.4% (inactive). In the case of Cc1ccc(-c2cc3c(N=O)c4ccccc4c-3n[nH]2)cc1, the inhibition is reported as 70.7% (active). With Cc1cnc(NC(=O)c2c(-c3ccccc3)noc2C)s1 the inhibition was 5.6% (inactive). For N#C/C(=C\Nc1ccc(F)c(Cl)c1)S(=O)(=O)c1ccccn1, the inhibition was 0.9% (inactive). For CSc1nsc(SCC(=O)NCc2ccccc2)n1, the inhibition was -5.3% (inactive). For Cc1cccc(N2CCN(C(=O)CCCn3c(=S)[nH]c4cc5c(cc4c3=O)OCO5)CC2)c1C, the inhibition was 38.2% (inactive). For COc1ccc(/C(N)=N/OC(=O)Cc2ccccc2[N+](=O)[O-])cc1, the inhibition was -2.6% (inactive). With Cc1n[nH]c(=O)nc1NC1CCCCC1 the inhibition was 3% (inactive). With CCCc1cc(=O)n2nc(N3CCC(C(=O)N4CCN(c5cccc(OC)c5)CC4)CC3)sc2n1 the inhibition was 40.5% (inactive). With COc1cc2cc(CN(CCc3ccccc3C)C(=S)NCCCN3CCOCC3)c(=O)[nH]c2cc1OC the inhibition was 17.4% (inactive). In the case of C=CCn1c(CSCc2ccccc2)nnc1SCC(=O)N1CCN(c2ccccc2)CC1, the inhibition is reported as 0.4% (inactive). In the case of Cc1nc(N2CCN(c3ccccn3)CC2)c2c(C)c(C(=O)Nc3c(F)cc(F)cc3Br)sc2n1, the inhibition is reported as 33.9% (inactive). In the case of Cc1cc(NC(=O)CSc2nc3ccccc3c(=O)n2Cc2ccccc2)no1, the inhibition is reported as 9.6% (inactive). For C=CCn1c(-c2cc3cccc(OC)c3o2)n[nH]c1=S, the inhibition was -1.5% (inactive). With O=C(CC1C(=O)NCCN1Cc1ccccc1)NCCCOc1cccnc1 (stereo not given) the inhibition was 9.1% (inactive). For O=S(=O)(Nc1cccc(S(=O)(=O)N2CCCCCC2)c1)c1ccccc1, the inhibition was 16.1% (inactive). In the case of CCOC(=O)c1sc2ccccc2c1OC(=O)c1ccccc1, the inhibition is reported as 27.7% (inactive). In the case of C=CCn1c(C)cc(C2=NNC(=NCc3ccccc3)SC2)c1C, the inhibition is reported as -78% (inactive). With CC(C)OC(=O)Nc1ccc(Oc2c(F)c(F)c(F)c(F)c2F)cc1 the inhibition was -5.3% (inactive). With COc1ccccc1C(C)NCC(=O)Nc1c(F)cccc1F (stereo not given) the inhibition was 5.5% (inactive). For O=C(NC1=C(NC2CCS(=O)(=O)C2)C(=O)c2ccccc2C1=O)c1ccccc1 (stereo not given), the inhibition was 73.2% (active). For COC(=O)c1sc(N2C(=O)C(O)=C(C(=O)c3ccc(C)o3)C2c2ccco2)nc1C (stereo not given), the inhibition was 39.6% (inactive). With COC(=O)c1c(NC(=O)c2ccc(OC(C)C)cc2)sc2c1CC(C)(C)NC2(C)C the inhibition was 7.3% (inactive). With CCC(C(=O)NCCCN1CCCCCC1)n1nc(C)c2sc3ccccc3c2c1=O (stereo not given) the inhibition was -40.3% (inactive). In the case of CN=c1scc(-c2ccccc2Br)n1/N=C/c1ccc[nH]1, the inhibition is reported as 42.5% (inactive). For O=C(CCc1nnc(CCCCc2ccccc2)o1)NCCc1cccnc1, the inhibition was 24.2% (inactive). In the case of Cc1ccc(NC(=S)N(C)C)cc1C, the inhibition is reported as -14.4% (inactive). In the case of C=CCOC(=O)C1=C(C)NC(C)=C(C(=O)OCC=C)C1/C=C/c1ccccc1, the inhibition is reported as -0.8% (inactive). In the case of Cc1nc2ccccc2c(=O)n1N, the inhibition is reported as -3.2% (inactive). In the case of Cc1ccccc1NC(=O)N1CCCC(c2nc(-c3ccc(F)cc3)no2)C1 (stereo not given), the inhibition is reported as 7.4% (inactive). In the case of Cc1cccnc1CCNC(=O)c1ccc(OC2CCN(Cc3ccccn3)CC2)cc1, the inhibition is reported as 2.1% (inactive). For CN1/C(=C/C=C(/C#N)C(N)=O)C(C)(C)c2ccccc21, the inhibition was -25.4% (inactive). For CCOC(=O)N1CCN(C(=O)CSc2nc3c(cnn3-c3ccccc3)c(=O)[nH]2)CC1, the inhibition was 2.1% (inactive). With COc1ccc(NC(=O)CSc2ccc(-c3sc(C)nc3C)nn2)cc1 the inhibition was 4.8% (inactive). For CC(=O)c1cccc(NCC(=O)c2ccc(C)c([N+](=O)[O-])c2)c1, the inhibition was 15.7% (inactive). In the case of CSc1ccc(C(=O)C2CCCN(C(=O)CCc3cnn(C)c3)C2)cc1 (stereo not given), the inhibition is reported as 11% (inactive). For CN1/C(=C\C=C(/C#N)C(=O)Nc2ccccc2F)C(C)(C)c2ccccc21, the inhibition was 23.2% (inactive). For O=C(NCC(=O)N1CCN(c2ccccc2)CC1)c1ccccc1, the inhibition was -11.2% (inactive). With CN1CCN(c2ccc(-c3ccc4ccccc4n3)cc2)CC1 the inhibition was 79.9% (active). For O=C(/C=C/c1cccc(Cl)c1)NCc1ccccc1, the inhibition was 9.9% (inactive). In the case of CCOC(=O)c1ccc(CC(=O)c2ccc(O)cc2O)o1, the inhibition is reported as 67.3% (active). In the case of CCc1c(C)sc(NC(=O)c2cc(-c3ccc(O)cc3)on2)c1C#N, the inhibition is reported as 50.7% (active). With O=C(O)c1ccccc1C(=O)Nc1ccc(Oc2cccc3ccccc23)cc1 the inhibition was 61.3% (active). With O=C(NCc1cccc(C(F)(F)F)c1)C1CC(c2c(Cl)cccc2Cl)=NO1 (stereo not given) the inhibition was -28.5% (inactive). For COc1ccccc1-c1nc(C#N)c(N2CCN(c3ccccc3)CC2)o1, the inhibition was -1.7% (inactive). With CCn1cc([N+](=O)[O-])c(C(=O)Nc2nc(-c3ccc(C)c(C)c3)c(C)s2)n1 the inhibition was 13% (inactive). With O=C(O)COc1ccc(-c2nccc(-c3cccs3)n2)cc1 the inhibition was 55.9% (active). In the case of O=C1NN=C(c2ccccc2)CC1c1c[nH]c2ccccc12 (stereo not given), the inhibition is reported as -14% (inactive). For CC(C)CC(=O)Nc1cccc(C(C)O)c1 (stereo not given), the inhibition was -0.6% (inactive). With CC(=O)C1=C(O)C(=O)N(c2nccs2)C1c1ccccc1 (stereo not given) the inhibition was -1.4% (inactive). For c1ccc(COCCC2CO2)cc1 (stereo not given), the inhibition was -8.4% (inactive). For Cc1cc(=O)n2nc(N3CCC(C(=O)N4CCN(c5ccccc5)CC4)CC3)sc2n1, the inhibition was -8.2% (inactive). In the case of O=C(N/N=C/c1ccco1)c1cccc(NC(=O)c2cccc(Cl)c2)c1, the inhibition is reported as 12.2% (inactive). For CCOc1ccc(S(=O)(=O)Nc2ccc(C(=O)NCC(c3ccccc3)N(C)C)cc2)cc1 (stereo not given), the inhibition was 7.3% (inactive). In the case of O=C(Nc1ccc(Cl)cc1)c1ccc2ncsc2c1, the inhibition is reported as -66.3% (inactive). For Cc1cccc(OCC(=O)N/N=C2/SCC(=O)N2Cc2ccco2)c1, the inhibition was 14.5% (inactive). In the case of COC(=O)C1(Cc2cc(-c3cccnc3)no2)CCN(C(=O)OC(C)(C)C)CC1, the inhibition is reported as 15.6% (inactive).
